In the library only some 2.8% were active in any assay of this set; here they are far more common.
B2AR ag – agonists of human beta-2 adrenergic receptor inducing internalization; P07550; Am2.2-beta2AR cells, FAP receptor internalization, flow cytometry; response, % (no concentration beside the values); 340,000 tested, 0.43% active; AID 504454;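 active means response above a set limit, near 3 SD of response in nonfluorescent compounds, cut at about 42% in these data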
Target sequence (P07550 whole entry, looked up): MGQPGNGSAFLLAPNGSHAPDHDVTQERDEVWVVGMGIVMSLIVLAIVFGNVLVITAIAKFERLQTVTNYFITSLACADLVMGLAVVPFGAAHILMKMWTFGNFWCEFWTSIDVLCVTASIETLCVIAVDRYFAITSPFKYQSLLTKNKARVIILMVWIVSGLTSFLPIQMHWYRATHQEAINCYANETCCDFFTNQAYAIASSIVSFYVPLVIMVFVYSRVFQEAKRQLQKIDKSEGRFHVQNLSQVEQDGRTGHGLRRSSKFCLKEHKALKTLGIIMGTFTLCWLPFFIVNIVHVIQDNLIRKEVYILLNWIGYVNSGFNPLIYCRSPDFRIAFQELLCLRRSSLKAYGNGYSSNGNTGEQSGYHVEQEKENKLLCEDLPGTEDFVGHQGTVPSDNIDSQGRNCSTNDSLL
CF NFkB block – cystic fibrosis NF-kB activation inhibition; KKLEB NF-kB-GFP reporter, PAF-induced, GFP fluorescence overnight; inhibition, % at 5 µM; 360,000 tested, 0.86% active; AID 588850;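 active means at least 50% inhibition at 5 µM, scaled per plate between neutral and stimulator controls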;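 further: PAF is a Pseudomonas aeruginosa culture filtrate used as stimulus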
Peg3 promoter – Peg3 promoter activity inhibition; HeLa PEG-Prom luciferase reporter, luminescence, overnight; inhibition, % at 20 µM; 360,000 tested, 1.7% active;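 active means inhibition of at least 50% at 20 µM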
HIF-2a block – blocks HIF-2a reporter activity | inhibition, % at 18.8 µM | AID 624352 | 360,000 tested, 0.72% active | 786-0 RCC cells HIF-2a reporter, luciferase luminescence, overnight;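 active means inhibition of the luminescence signal of 40% or more relative to plate controls, in a single-dose primary screen at 18.75 µM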
TRPM1 prom inh – MITF TRPM1 promoter inhibition in SK-MEL-5 cells; SK-MEL-5 TRPM1 promoter luciferase, 24 h; inhibition, % at 12.5 µM; 330,000 tested, 0.83% active;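 active means mean inhibition across replicates of 60% or more, whatever share of single replicates reaches that level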
KKLEB cytotox – CF airway cell cytotoxicity counter-screen; KKLEB CF airway cells viability, ATPlite luminescence, overnight; active compounds read low; cells stimulated with P. aeruginosa culture filtrate; activity change (cytotoxicity), % at 5 µM; 360,000 tested, 0.36% active; AID 602141;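 active means corrected activity change at or below -50% at 5 µM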
Mdm2 MdmX conf – confirmation of inhibitors of human Mdm2/MdmX interaction, set 2; inhibition, % at 8 µM; SaOS-2 split-luciferase Mdm2/MdmX complementation, luminescence; AID 504601; 740 tested, 99% active; shares compounds with HIF-2a block;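 active means mean inhibition of the luminescence signal across two replicates at or above 26 percent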
HIF-2a inh conf – HIF-2a inhibition, single concentration confirmation; 786-0 RCC cells, HIF-2a luciferase reporter luminescence, overnight; shares compounds with HIF-2a block; inhibition, % at 18.8 µM; 1,800 tested, 56% active;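 active means mean inhibition across four replicates of at least 40 percent at the single tested concentration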
HIF-1a counter – HIF-1a inhibition counter-screen for HIF-2a hits; shares compounds with HIF-2a block; MiaPaCa-2 HIF-1a luciferase reporter, desferoxamine, overnight; inhibition, % at 18.8 µM; 1,800 tested, 72% active; AID 651589;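 active means mean inhibition of the reporter signal across four replicates at the single tested dose of 50% or more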
Large screens that a line does not name were inactive (follow-up assays come after a bar, where shown).

Cc1nc(/C(=N/O)C(N)=O)cs1	HIF-2a block 44.8 | HIF-2a inh conf inactive | HIF-1a counter inactive
CCCn1c(CC)nc([N+](=O)[O-])c1Sc1ncn[nH]1	none (no result: B2AR ag, TRPM1 prom inh)
CCCNC(=O)c1nnsc1S(=O)c1ccc(Cl)cc1 (stereo not drawn)	B2AR ag 50.3, CF NFkB block 84.0, Peg3 promoter 103.8, HIF-2a block 44.4, TRPM1 prom inh 67.4 | HIF-2a inh conf inactive | HIF-1a counter 99.2
CCCc1nc([N+](=O)[O-])c(S(=O)(=O)c2ccccc2)n1CC(C)C	CF NFkB block 55.0, HIF-2a block 44.7 | HIF-2a inh conf inactive | HIF-1a counter inactive
Cc1ccc(C(=O)NCCCNC(=O)c2ccccn2)cc1	none
O=[N+]([O-])c1ccc(Sc2cccc3cccnc23)cc1	none
O=C(O)c1cccc(-c2nnn(Cc3ccccc3Cl)n2)c1	HIF-2a block 64.7 | HIF-2a inh conf 62.9 | HIF-1a counter inactive
Nc1ccn([C@@H]2O[C@H](C(=O)N3CCN(Cc4ccccn4)CC3)[C@@H](O)[C@H]2O)c(=O)n1	none (no result: B2AR ag, CF NFkB block, Peg3 promoter, TRPM1 prom inh, KKLEB cytotox)
CCOC(=O)C1=C(C)N=c2sc(=Cc3cc(Cl)c(OCC(=O)O)c(Cl)c3)c(=O)n2C1c1cccc(OC)c1 (stereo not drawn)	HIF-2a block 43.6 (no result: B2AR ag, TRPM1 prom inh) | HIF-2a inh conf 46.1 | HIF-1a counter inactive
O=C(COC(=O)c1ccc(NS(=O)(=O)c2ccc(F)c(F)c2)cc1)NCC1CCCO1 (stereo not drawn)	HIF-2a block 44.6 | HIF-2a inh conf inactive | HIF-1a counter inactive
COc1ccc(OCc2n(CC(=O)OC3CC(C)CCC3C(C)C)c3ccccc3[n+]2C)cc1 (stereo not drawn)	CF NFkB block 64, Peg3 promoter 100, HIF-2a block 95, TRPM1 prom inh 82, KKLEB cytotox -53 | Mdm2 MdmX conf 102 | HIF-2a inh conf inactive | HIF-1a counter 103
COc1cccc(NC(=O)c2cc3c(=O)n4ccccc4nc3n(CC(C)C)c2=N)c1	none | Mdm2 MdmX conf 35.8
COc1ccc2ccccc2c1/C=N/NC(=S)Nc1cc(S(=O)(=O)N2CCOCC2)ccc1N1CCOCC1	none
CC(C)(C)c1ccc(C(=O)Nc2ccc(CC(=O)O)cc2)o1	HIF-2a block 83, TRPM1 prom inh 73 | HIF-2a inh conf 96 | HIF-1a counter 79
COc1ccc(OC)c2sc(N(CCN(C)C)C(=O)/C=C/c3cccs3)nc12	CF NFkB block 68.0, Peg3 promoter 104.4, HIF-2a block 78.0, TRPM1 prom inh 66.6, KKLEB cytotox -97.7 | HIF-2a inh conf inactive | HIF-1a counter 71.5
CCc1ccc2oc(=O)cc(CN3CCOCC3)c2c1	HIF-2a block 46.0 | HIF-2a inh conf inactive | HIF-1a counter inactive
Cc1ccc(C(=O)C2C(=O)C3CCC2C3)cc1 (stereo not drawn)	HIF-2a block 46.1 (no result: B2AR ag, TRPM1 prom inh) | HIF-2a inh conf inactive | HIF-1a counter inactive
O=C(Nc1cccc(Oc2ccccc2)c1)C1Cc2c(-c3cccc(F)c3)ccnc2O1 (stereo not drawn)	none (no result: B2AR ag, TRPM1 prom inh)
CCCNC(=O)c1ccccc1NS(=O)(=O)c1ccc(OC)c(OC)c1	none
CC1(C(=O)NCCC#N)CCN1C(=O)c1ccccc1CCc1ccccc1 (stereo not drawn)	none (no result: B2AR ag, TRPM1 prom inh)
O=C(NC1CCCCC1)C1c2ccccc2OCC(=O)N1Cc1ccccn1 (stereo not drawn)	none (no result: B2AR ag, CF NFkB block, Peg3 promoter, TRPM1 prom inh, KKLEB cytotox)
COc1ccc(C(=O)Nc2ccc3nc(N4CCN(C)CC4)cc(C)c3c2)c(OC)c1	none
CC(C)NCC(O)Cn1c2c(c3ccccc31)CCc1c-2cnn1-c1ccccc1 (stereo not drawn)	Peg3 promoter 104, HIF-2a block 41, TRPM1 prom inh 85 | HIF-2a inh conf inactive | HIF-1a counter 105
Cc1c(CCC(=O)N2CCC[C@H]2C(=O)O)c(=O)oc2c(C)c3oc4c(c3cc12)CCCC4	HIF-2a block 56.7 | HIF-2a inh conf 71.4 | HIF-1a counter inactive
CC(C)(C)c1ccc(C(O)CCCN2CCC(C(O)(c3ccccc3)c3ccccc3)CC2)cc1 (stereo not drawn)	B2AR ag 64, Peg3 promoter 96, HIF-2a block 97, TRPM1 prom inh 94 | HIF-2a inh conf inactive | HIF-1a counter 108
Cc1c(C(=O)NCc2ccc([N+](=O)[O-])cc2)sc(=O)n1Cc1ccc2c(c1)OCO2	none (no result: B2AR ag, TRPM1 prom inh)
C=C1CCC(O)C2(C)CCC3C(C)C(=O)OC3C12O (stereo not drawn)	none
Cc1ccc(NC(=O)c2ccc([N+](=O)[O-])o2)cc1S(=O)(=O)N1CCOCC1	CF NFkB block 56, Peg3 promoter 102, HIF-2a block 55, TRPM1 prom inh 84 | HIF-2a inh conf inactive | HIF-1a counter 80
O=[N+]([O-])c1ccc(NC(=S)NCCc2ccc(Cl)cc2)cc1	none | Mdm2 MdmX conf 97.0
Cc1nc(S(=O)(=O)N(C)c2ccccc2)c(C#N)c(C)c1Cl	Peg3 promoter 53.9 | Mdm2 MdmX conf 102.7
COCOCCn1cc(CN2CCS(=O)(=O)N(Cc3ccc(-c4ccc(F)cc4)cc3)C(C(C)C)C2=O)nn1 (stereo not drawn)	none (no result: B2AR ag, TRPM1 prom inh)
CC(=O)Nc1ccc(Oc2ccccc2)cc1	none
Cc1cccc(NC(=S)N/N=C/c2ccc([N+](=O)[O-])s2)c1	none
Cn1ccnc1SCC(=O)NC12CC3CC(CC(C3)C1)C2	none
COC(=O)[C@@]12C[C@@H](CC(=O)N3CCOCC3)C(=O)N(CCc3ccc(OC)c(OC)c3)C1=CCC(C)(C)C2	none (no result: B2AR ag, CF NFkB block, Peg3 promoter, TRPM1 prom inh, KKLEB cytotox)
CCC(C)N(CC(=O)Nc1cccc(C)c1C)C(=O)CCl (stereo not drawn)	HIF-2a block 51.0 | Mdm2 MdmX conf 102.7 | HIF-2a inh conf 45.9 | HIF-1a counter 53.5
Cc1cc(C)c2nc(C)cc(N/N=C/c3ccc(O)cc3)c2c1	Peg3 promoter 108.3, HIF-2a block 92.8, TRPM1 prom inh 86.0, KKLEB cytotox -80.8 | Mdm2 MdmX conf 103.0
Cc1cccc(N2CCN(C(=S)Nc3ccc4nc(N5CCN(C)CC5)cc(C)c4c3)CC2)c1C	Peg3 promoter 104.0, HIF-2a block 82.3, TRPM1 prom inh 96.0, KKLEB cytotox -73.1 (no result: B2AR ag) | HIF-2a inh conf inactive | HIF-1a counter 105.2
CCN1C(=O)[C@H]2[C@@H](c3ccc(C(F)(F)F)cc3)N[C@]3(CCCN(Cc4ccc(C(F)(F)F)cc4)C3=O)[C@H]2C1=O	none (no result: B2AR ag, TRPM1 prom inh)
CCN1/C(=C/c2ccc3ccccc3[n+]2CCCS(=O)(=O)[O-])C=Cc2cc(C)ccc21	none
COC(=O)c1cccc(NC(=O)NC(=O)c2ccccc2Cl)c1	HIF-2a block 57.2 | HIF-2a inh conf 64.2 | HIF-1a counter inactive
O=C(O)c1cccc(NC(=S)NC(=O)c2ccc3ccccc3c2)c1	HIF-2a block 73.9 | HIF-2a inh conf 75.6 | HIF-1a counter inactive
CC(=O)SC(C[N+](=O)[O-])c1cn(C(C)=O)c2ccccc12 (stereo not drawn)	B2AR ag 49.0, Peg3 promoter 106.0, HIF-2a block 46.4, TRPM1 prom inh 105.8 | HIF-2a inh conf 96.3 | HIF-1a counter 85.7
